Laboratory results taken from PubChem BioAssay (EPA / NIEHS).
The source made the active and inactive calls. How the source made its calls: active means hit-call score of the fitted dose curve at least 0.9, where 1 is the maximum; inactive means score below 0.9.

Assay: CCTE_Harrill_HTTr_Apoptosis_MCF7: CCTE's 6-hour Apoptosis Assessment for the High-Throughput Transcriptomics (HTTr) Platform, in MCF-7 cells cultured in DMEM + 10% fetal bovine serum, Harrill Lab (AID 2284011)
Text: This is a cell-based assay that evaluates apoptosis using high content imaging to evaluate activation of caspase-3/7 using the CellEvent Caspase 3/7 Green detection reagent in 384-well format.One of seven assay components measured from the CCTE_Harrill_HTTr_Apoptosis assay. This was part of a full screening experiment. This is a cell-based assay that evaluates apoptosis in MCF-7 cells cultured in DMEM + 10% fetal bovine serum. High content imaging is used to evaluate activation of caspase-3/7 using the CellEvent Caspase 3/7 Green detection reagent. Measurements are taken at 6 hours after chemical dosing in 384-well format.The assay component endpoint CCTE_Harrill_HTTr_Apoptosis_MCF7 was analyzed with bidirectional fitting relation to DMSO as the negative control and baseline of activity. Using a type of viability reporter, gain-of-signal activity can be used to evaluate activation of caspase-3/7 using the CellEvent Caspase 3/7 Green detection reagent to understand changes in apoptosis. To generalize the intended target to other relatable targets, this assay endpoint is annotated to cell cycle, where the subfamily is apoptosis.
Chemicals were tested in MCF7 cells in an eight point dilution series with a six hour exposure duration.

| SMILES | outcome | AC50 |
| --- | --- | --- |
| COC(=O)CCCCC(=O)OC | inactive | – |
| COc1cc(CCC(=O)CC(=O)CCc2ccc(O)c(OC)c2)ccc1O | inactive | – |
| Oc1cccc(O)c1 | inactive | – |
| COCC(C)O (stereo not given) | inactive | – |
| CCN(CC)CCNc1ccc(CNC=O)c2sc3ccc(OC)cc3c(=O)c12 | inactive | – |
| O=[N+]([O-])c1ccc(O)cc1 | inactive | – |
| CC(=O)NC1(c2cccc(F)c2)CCN(CC[C@@]2(c3ccc(Cl)c(Cl)c3)CN(c3ccccc3)C(=O)CO2)CC1 | inactive | – |
| CC(O)CO (stereo not given) | inactive | – |
| Nc1cccc2c(N)cccc12 | inactive | – |
| CCCCCCCCCCCCN1CCCC1=O | inactive | – |
| OCCC(F)(F)C(F)(F)C(F)(F)C(F)(F)C(F)(F)C(F)(F)F | inactive | – |
| CC(O)C(=O)O (stereo not given) | inactive | – |
| CCc1ccc(CCOc2ccc(CC3SC(=O)NC3=O)cc2)nc1 (stereo not given) | inactive | – |
| Cc1cc(CCN2CCN(c3nsc4ccccc34)CC2)cc2c1NC(=O)CC2(C)C | – | 63.6 µM (active) |
| CN1CCN(c2ccccc2/C=C2\SCCN(c3ccc(Cl)c(Cl)c3)C2=O)CC1 | inactive | – |
| CC(=O)CC(C)(C)O | inactive | – |
| C[C@@H]1C[C@H]2[C@@H]3CCC4=CC(=O)C=C[C@]4(C)[C@@]3(F)[C@@H](O)C[C@]2(C)[C@@]1(O)C(=O)COP(=O)(O)O | inactive | – |
| CCOC(=O)CC(O)(CC(=O)OCC)C(=O)OCC | inactive | – |
| CCCCC(CC)COC(=O)CCCCC(=O)OCC(CC)CCCC (stereo not given) | inactive | – |
| CC1=C(/C=C/C(C)=C/C=C/C(C)=C/C(=O)O)C(C)(C)CCC1 | inactive | – |

| SMILES | outcome | AC50 |
| --- | --- | --- |
| NC(=O)N(O)[C@@H]1C=C[C@H](Oc2cccc(Oc3ccc(F)cc3)c2)C1 | inactive | – |
| O=c1c(-c2ccc(O)cc2)coc2cc(O)ccc12 | inactive | – |
| Oc1cc2ccccc2c2ccccc12 | inactive | – |
| O=C(OCCOCCOC(=O)c1ccccc1)c1ccccc1 | inactive | – |
| CCCCCCC(=O)O | inactive | – |
| c1ccc2c(c1)Cc1ccccc1-2 | inactive | – |
| Cc1oc(-c2ccccc2)nc1CCOc1ccc(C[C@H](Nc2ccccc2C(=O)c2ccccc2)C(=O)O)cc1 | inactive | – |
| CCc1nn(C2CCCCC2)c2cc(C3(C#N)CCC(C(=O)O)CC3)ccc12 (stereo not given) | inactive | – |
| COc1ccc([N+](=O)[O-])cc1N | inactive | – |
| C#C[C@]1(O)CC[C@H]2[C@@H]3CCC4=CC(=O)CC[C@@H]4[C@H]3CC[C@@]21C | inactive | – |
| CCCCCCCCC(=O)O | inactive | – |
| O=C1OC2(c3ccccc31)c1cc(Br)c(O)c(Br)c1Oc1c2cc(Br)c(O)c1Br | – | 1.92 µM (active) |
| CC(C)(C)CC(C)(C)c1ccc(O)c(-n2nc3ccccc3n2)c1 | inactive | – |
| c1ccc2cc3c(ccc4ccccc43)cc2c1 | inactive | – |
| CC[C@H](C)[C@@H](C(=O)O)n1sc2ccccc2c1=O | inactive | – |
| CCCOC(=O)c1ccc(O)cc1 | inactive | – |
| CC[C@H](c1ccc(O)cc1)[C@@H](CC)c1ccc(O)cc1 | inactive | – |
| COCC(C)OCC(C)O (stereo not given) | inactive | – |
| CCCCC[C@H](O)CC(=O)CCc1ccc(O)c(OC)c1 | inactive | – |
| c1ccc2c(c1)ccc1ccccc12 | inactive | – |
